The text below walks through data of the supplement of paper PMC6555819.

The first assay deals with PPARg:RXRa 270nM:90nM, anti-RXR (NR concentration 270 nM, RXRa partner concentration 90 nM). Nature of the assay: PBM binding z-score (relative to random genomic background probes); higher = stronger binding; sequences stand for … in GC…GCGATTGACAGCGTAGAATGAAGG
Summed up: (§1)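 Binding z-scores take random background probes as their reference. They come from custom Agilent 4×180K protein-binding microarrays incubated 1 h with ligand-free nuclear receptor dimers, with antibodies against each partner (one per run) detecting binding. Scanned fluorescence was regression-normalized.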
In the case of GCATATAGGTAATACAAGGTAAAAGTCCGATTGT, the PBM binding z-score was 0.607.
ACTCGGAGGAGAAAGGTCAGAGCTACGCCAGTGA came in with a PBM binding z-score of 4.3.
In turn, CCTTACTGGTCACTGACAGGTTATAGCATTTGGA came in with a PBM binding z-score of 0.384.
Same read-out and setting: for ATCTCTAGGGAAAAGTTCAGTGAATCCCGAGGAT the value was 5.66; for TCACGGAGGACACGAAGGTCAGAGCTTTCCAGAG, 1.52.
The same measure, in the same setting: to CGTACTAGGTCAGAACAGGACAGTGAAGGATGAT belongs 3.35; to CGAACTAGGTTAAGGACAGTGAATCTCCGCACGC, 2.74.
The sequence TCAGACAGGTGAAGGTAACTCTGGTACGCAGTCG yielded a PBM binding z-score of 2.02.
Still for that read-out and setting: for TAGCCTAGATCATGCGGGCCAGTATAGTGTCGGC the value was -0.522.
On the same count and under the same terms, for AATACAGGGTCATCGTAGGCAAGAGTACGCACAG the value was 6.27.
Still for that read-out and setting: to ATCTCTAGGTCAGACTCAGTTCAGTGAAGAACGC belongs 2.96; to CCAGACAGGTGAGTAGGTAACTCAGCCTCGATTA, 0.565.
TCTGCTAGCTCAGTTGGTCAGCTAACGAGCTGCC displayed a PBM binding z-score of 0.0147.
On the same count and under the same terms, to CTACCAAGGTGAACAAGCTCGTTGATTACTATTC belongs 0.345.
Same read-out and setting: to CCGATTGGGGCAGAAAGGTTACCATACCATCCGG belongs 3.83.
In turn, ATATGTAGATTACATCCGGGTCATTCAGGCTATG had a PBM binding z-score of 1.25.
The same measure, in the same setting: for CCTCGGAGGACATAAGGTCAGAGCTGTCCGCTTT the value was 0.85; for TCTTGTAGATCAAGCTGGTTAAGAAAGCCTGAGT, 1.04; for AGAATGAGTTTAAGATCAGGGAAACAGAATACAT, -0.0778.
Same read-out and setting: to ATACCAAGGTGATCGTGAGGTCGTTGAGACTAAC belongs 0.352.
The same measure, in the same setting: for GCTCGGAGGACATGGTCAGAGCTTTGTCCGTAGA the value was -0.775.
Turning to CCGAGTAGGTTATGGGGCATACAGGCAACGGTGA, the PBM binding z-score worked out at 4.52.
CGTCCAAGGTCAAAGGTCAGTTAAGAGATGACGG had a PBM binding z-score of 8.31.
On the same count and under the same terms, for CTAGCAAGGTGAACAAGGTCGTTGATTACTATTC the value was 1.3.
Consider ACAGACAGGTGATGATGGTAACTCAGGCTATCAT, for which the PBM binding z-score is -0.301.
Sequence CAAACTAGGTCACAGAGGTCCAAGTCCGTGCGTA registered a PBM binding z-score of 7.58.
The same measure, in the same setting: to TAGCCTTGGTCATGCGGGCCAGTATAGTGTCGGC belongs -0.768; to CCAGACAGGTGAATGGTAACTCAGTCTGGTACGC, 0.128; to GCTGATAGGTCAACTGATGGTCAGCTAAAGCTCG, 4.06.
Turning to AGAACGAGGGCCCGCTGAGTTGATAGCAGAGTAG, the PBM binding z-score was -1.4.
On the same count and under the same terms, for ATATGTAGGTTACGGGTCATTCAGGTTGGTTCGC the value was 8.21; for CCTCCAAGGTCAATGCTAGGTCAGTGAAAGCATT, 4.93; for CCTCGGAGGAAAGAAGGTCAGAGCTGTCCGCTTT, 0.98.
The same measure, in the same setting: to ACTACCAGGCCAAGGGTCACTCAAGATTAGTCCG belongs 7.51; to CCGACTGGGGCATAAGGTTAGCATAAGCCAGCCC, 2.32.
Same read-out and setting: for TCTTGTAGATCAAAGGTTAAGATAGCCGAAGCCT the value was 8.06; for ACTATTTGGTCAGCTGAGGTCACACACAATTCGG, 2.4; for CGTTAAAGTTCAACTAAGGTAACGTAAAGCACGC, 4.36.
For AGTCAATGTTCACTAGGTAACGTAAGATTCAGCT, the PBM binding z-score was 0.368.
Still for that read-out and setting: for AGTCAAAGTTCACTAGTTAACGTAAGATTCAGCT the value was 5.73.

The test system of the next assay is PPARg:RXRa 30nM:10nM, anti-RXR (NR concentration 30 nM, RXRa partner concentration 10 nM). The description is as above. The gist of the method:
as §1
Turning to GCATATAGGTAATACAAGGTAAAAGTCCGATTGT, the PBM binding z-score was -0.0355.
With ACTCGGAGGAGAAAGGTCAGAGCTACGCCAGTGA, the PBM binding z-score was 2.61.
Still for that read-out and setting: for CCTTACTGGTCACTGACAGGTTATAGCATTTGGA the value was -0.0661.
For the sequence ATCTCTAGGGAAAAGTTCAGTGAATCCCGAGGAT, the PBM binding z-score turned out to be 3.84.
On the same count and under the same terms, for TCACGGAGGACACGAAGGTCAGAGCTTTCCAGAG the value was 2.16.
Still for that read-out and setting: to CGTACTAGGTCAGAACAGGACAGTGAAGGATGAT belongs 1.31; to CGAACTAGGTTAAGGACAGTGAATCTCCGCACGC, 0.975; to TCAGACAGGTGAAGGTAACTCTGGTACGCAGTCG, 3.66.
For the sequence TAGCCTAGATCATGCGGGCCAGTATAGTGTCGGC, the PBM binding z-score is -0.938.
Take AATACAGGGTCATCGTAGGCAAGAGTACGCACAG: the PBM binding z-score was found to be 3.31.
Same read-out and setting: to ATCTCTAGGTCAGACTCAGTTCAGTGAAGAACGC belongs 0.87; to CCAGACAGGTGAGTAGGTAACTCAGCCTCGATTA, -0.111; to TCTGCTAGCTCAGTTGGTCAGCTAACGAGCTGCC, 0.674.
On the same count and under the same terms, to CTACCAAGGTGAACAAGCTCGTTGATTACTATTC belongs -0.0799.
Same read-out and setting: for CCGATTGGGGCAGAAAGGTTACCATACCATCCGG the value was 2.17; for ATATGTAGATTACATCCGGGTCATTCAGGCTATG, 0.659.
As for CCTCGGAGGACATAAGGTCAGAGCTGTCCGCTTT, the PBM binding z-score is -0.243.
The same measure, in the same setting: to TCTTGTAGATCAAGCTGGTTAAGAAAGCCTGAGT belongs 2.54.
Same read-out and setting: to AGAATGAGTTTAAGATCAGGGAAACAGAATACAT belongs 0.203.
Same read-out and setting: for ATACCAAGGTGATCGTGAGGTCGTTGAGACTAAC the value was -0.174; for GCTCGGAGGACATGGTCAGAGCTTTGTCCGTAGA, -1.35; for CCGAGTAGGTTATGGGGCATACAGGCAACGGTGA, 2.65.
In the case of CGTCCAAGGTCAAAGGTCAGTTAAGAGATGACGG, the PBM binding z-score turned out to be 7.4.
In the case of CTAGCAAGGTGAACAAGGTCGTTGATTACTATTC, the PBM binding z-score stood at 0.0127.
The same measure, in the same setting: for ACAGACAGGTGATGATGGTAACTCAGGCTATCAT the value was 0.191; for CAAACTAGGTCACAGAGGTCCAAGTCCGTGCGTA, 5.04.
Turning to TAGCCTTGGTCATGCGGGCCAGTATAGTGTCGGC, the PBM binding z-score is -0.886.
Still for that read-out and setting: for CCAGACAGGTGAATGGTAACTCAGTCTGGTACGC the value was -0.647; for GCTGATAGGTCAACTGATGGTCAGCTAAAGCTCG, 1.34; for AGAACGAGGGCCCGCTGAGTTGATAGCAGAGTAG, -0.848.
As for ATATGTAGGTTACGGGTCATTCAGGTTGGTTCGC, the PBM binding z-score worked out at 6.67.
Same read-out and setting: for CCTCCAAGGTCAATGCTAGGTCAGTGAAAGCATT the value was 1.2.
Still for that read-out and setting: to CCTCGGAGGAAAGAAGGTCAGAGCTGTCCGCTTT belongs -0.857; to ACTACCAGGCCAAGGGTCACTCAAGATTAGTCCG, 6.65.
CCGACTGGGGCATAAGGTTAGCATAAGCCAGCCC came in with a PBM binding z-score of 0.353.
On the same count and under the same terms, to TCTTGTAGATCAAAGGTTAAGATAGCCGAAGCCT belongs 8.48.
The same measure, in the same setting: for ACTATTTGGTCAGCTGAGGTCACACACAATTCGG the value was 0.852; for CGTTAAAGTTCAACTAAGGTAACGTAAAGCACGC, 1.66.
The same measure, in the same setting: for AGTCAATGTTCACTAGGTAACGTAAGATTCAGCT the value was 0.15; for AGTCAAAGTTCACTAGTTAACGTAAGATTCAGCT, 2.56.
